Vif-A3G inh: qHTS for Inhibitors of Vif-A3G Interactions: qHTS. HeLa A3G-eYFP + Vif (tagged APOBEC3G with the HIV-1 protein that degrades it), YFP fluorescence, overnight. Potency, µM (titrated, usually from 46.1 µM), for inactives: at the highest dose activity, negative = active, usual class: inhibitors. 410,000 tested, 0.076% active; note: % is set by controls: 0 for no effect and ±100 for the full control effect; nearly all actives have a fitted effect of over 60% in size
Target sequence (Q9HC16 whole entry, looked up): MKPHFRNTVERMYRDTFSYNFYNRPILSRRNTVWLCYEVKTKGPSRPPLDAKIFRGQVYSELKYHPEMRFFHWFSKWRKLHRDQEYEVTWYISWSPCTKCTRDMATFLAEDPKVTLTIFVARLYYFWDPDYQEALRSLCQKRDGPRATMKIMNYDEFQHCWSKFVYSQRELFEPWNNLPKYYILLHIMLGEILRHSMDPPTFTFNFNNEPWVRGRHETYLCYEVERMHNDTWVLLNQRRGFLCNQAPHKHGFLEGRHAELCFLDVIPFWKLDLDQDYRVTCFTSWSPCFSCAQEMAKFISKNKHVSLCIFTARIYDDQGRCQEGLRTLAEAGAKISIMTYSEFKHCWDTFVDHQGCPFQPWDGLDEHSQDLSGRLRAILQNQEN
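Read-out is eYFP fluorescence (Ex 488/Em 500-530) from Vif-expressing HeLa A3G-eYFP cells; more signal means A3G escaped Vif-mediated degradation. Cells plated overnight, compound pinned in, incubated overnight at 37 deg C.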
Epigenetic derep: Quantitative High-Throughput Screen for Regulators of Epigenetic Control. Potency, µM (highest dose often 53.9 µM), inactives show at the top dose GFP activation, hits mostly activators. 280,000 tested, 0.2% active. murine LDR cells, GFP reporter derepression, 30 h; note: % of control where 0% means no effect; nearly all actives have a fitted effect of over 60% in size
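Reporter derepression read as number of fluorescent GFP-positive objects, 20-120 um in size, counted by laser-scanning cytometer. Mouse LDR line with an epigenetically silenced CMV-GFP locus; compound incubation 30 h, 37 C.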
Vif-APOBEC3F blk: qHTS for Inhibitors of Vif-A3F Interactions: qHTS; HeLa A3F-eYFP + Vif (tagged APOBEC3F with the HIV-1 protein that degrades it), YFP fluorescence increase; Potency, µM (series often up to 46.1 µM), for the others: at the highest dose activity, negative = active; 390,000 tested, 0.2% active; AID 602313, 2012; note: % of control where 0% means no effect; nearly all actives have a fitted effect of over 65% in size
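HeLa cells stably expressing A3F-eYFP plus Vif, plated and incubated overnight at 37 deg C, then exposed to compounds overnight at 37 deg C. Blocked degradation read as raised yellow fluorescence (Ex 488/Em 500-530).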
* = called active by the depositor; ? = inconclusive; . = not tested or not shown. An excerpt weighted towards active compounds, which were near 0.34% of everything screened. Calls come from the whole dose curve; as a rule, active = well fitted curve in the direction sought with a large enough effect; inconclusive = small, poorly fitted or top-dose-only effect, or another doubt; inactive = no such curve, though single readings can be large; an effect the other way counts as inactive or inconclusive. Potency is the fitted concentration of half-maximal effect.

SMILES | Vif-A3G inh | Epigenetic derep | Vif-APOBEC3F blk
COc1cc(/C=C(\C#N)c2nc3ccccc3o2)ccc1O | 5% | 2.2µM* | -100%
Cc1ccc(NC(=O)N(Cc2c[nH]c3ccccc23)C2CCCCCC2)cc1C | -4% | -1% | 0%
COc1cc(/C=C(/C#N)c2nc(-c3cc4ccccc4oc3=O)cs2)cc([N+](=O)[O-])c1O | . | 0% | .
C=CCc1c(C)nc(-c2ccccc2)nc1Nc1ccccc1O | ? | ? | 22µM*
O=C(Nc1ccc(SC(F)F)cc1)c1cccc2nc3ccccc3nc12 | 0% | 7.1µM* | 3%
COc1ccc(NCc2cc3cc4c(cc3n(CC(=O)Nc3ccc(F)cc3)c2=O)OCCO4)cc1 | -5% | 0% | -2%
Cc1nc2ccccc2nc1N1CCCC1 | -1% | 0% | -16%
OC(C1=C/C(=C\c2ccncc2)c2ccccc21)c1ccncc1 (stereo not given) | -10% | . | .
N=C1/C(=C\c2coc3ccccc3c2=O)C(=O)N=C2SC(c3ccncc3)=NN12 | ? | 0% | 25µM*
CC(=O)NC(c1cccs1)c1cc(F)c2cccnc2c1O (stereo not given) | ? | . | 10µM*
CCCN(C(=O)Cn1ncc2c([nH]c3ccccc32)c1=O)c1ccc(F)cc1 | -7% | 0% | -7%
CCCN1Cc2cccc(C(=O)Nc3cccc(C(=O)OCC)c3)c2C1=O | . | -1% | .
CCc1ccc(NC(=O)C2CCN(c3nnc(-n4c(C)ccc4C)s3)CC2)cc1 | . | 5% | .
Cc1ccc(S(=O)(=O)c2cc3ccccc3oc2=Nc2ccc3c(c2)OCO3)cc1 | -18% | 0% | 22µM*
CCOc1ccc(NC(=O)c2nc(S(=O)(=O)Cc3ccc(F)cc3)ncc2Cl)cc1 | -6% | . | .
Cn1cc(/C=C2\SC(=O)N(c3ccccc3)C2=O)c2ccccc21 | -19% | ? | 7.9µM*
COc1ccc(Cn2ccnc2SCC(=O)Nc2cc(C(F)(F)F)ccc2Cl)cc1 | 8% | 0% | 4%
O=C(NC(=S)N1CCCCCC1)c1ccccc1 | -2% | . | -4%
Nc1nc(-c2ccccc2)c(-c2ccccc2)n1N | -12% | . | ?
COc1cc(C(=O)Oc2c(CN3CCOCC3)cc(Cl)c3cccnc23)cc(OC)c1OC | ? | ? | 0%
O=C(NC1CC1)c1cccc2c1C(=O)c1ccc(N3CCC(Cc4ccccc4)CC3)cc1S2(=O)=O | ? | . | 22µM*
CC1CCN(c2ccc3c(c2)S(=O)(=O)c2cccc(C(=O)NCc4ccc(F)cc4)c2C3=O)CC1 | -12% | . | ?
CCCn1c(SCc2nc(-c3ccccc3C)no2)nnc1-c1ccc(Cl)cc1 | -1% | -1% | -4%
CCCCN(C)CCCNC(=O)Cn1ncc2c3ccccc3n(Cc3ccccc3F)c2c1=O | -4% | 12% | ?
CCCCOc1nc2ccccc2nc1NS(=O)(=O)c1ccc(F)cc1 | -25% | . | 10µM*
SMILES | Vif-A3G inh | Epigenetic derep | Vif-APOBEC3F blk
COc1ccc(-c2ccc3c(c2)S(=O)(=O)c2cccc(C(=O)NCCOc4ccccc4)c2C3=O)cc1OC | 11µM* | . | ?
CC(/C=C/c1ccc(N(C)C)cc1)=N\N=C(/N)SC1CC(=O)N(c2ccc(C(=O)O)cc2)C1=O (stereo not given) | -15% | -1% | 25µM*
CCc1ccccc1NC(=O)Cn1c(=O)nc(-c2ccccc2)c2ccccc21 | 13% | -1% | 1%
Cc1cc2ccccn2c1C(=O)c1cccc([N+](=O)[O-])c1 | 2% | 2% | 1%
COc1cc(C=C2C(=O)c3ccccc3C2=O)ccc1O | 0% | ? | 1%
Cc1cccc2c1-c1sc(C(=O)NCCCN3CCN(c4cccc(Cl)c4)CC3)cc1CO2 | 1% | 1% | 5%
COc1cc2c(NC3CCN(C)CC3)nc(N3CCCN(C)CC3)nc2cc1OCCCCN | 6% | . | .
Cc1cccc(C)c1NC(=O)Cn1c(=O)n(Cc2ccc(C(=O)NCc3ccco3)cc2)c(=O)c2sccc21 | . | 11% | .
CCN1/C(=C/c2ccc3cc(C)ccc3[n+]2CC)Sc2cc(C)c(C)cc21 | ? | 25µM* | ?
CN(C)CCC(=O)N1C/C(=C/c2ccccc2)C(=O)/C(=C\c2ccccc2)C1 | ? | . | 0%
N#CCc1ccc(NC(=O)/C=C/c2ccc([N+](=O)[O-])o2)cc1 | 6.3µM* | ? | 2.5µM*
CCC(=O)NC(c1cccs1)c1ccc2cccnc2c1O (stereo not given) | 0% | 4µM* | -16%
Cc1ccc(N2C(=O)c3ccccc3C2=O)cc1 | 0% | -2% | -3%
